# High-throughput results deposited in PubChem by National Center for Advancing Translational Sciences (NCATS).
# p53null 39C kill = p53 null cell cytotoxicity, nonpermissive temperature. Potency, µM (titrated, usually from 46.1 µM), for the others: top-dose activity, negative = cell killing, hits mostly cytotoxic. H1299 p53-null (neo) cells, 39C, ATPlite viability, 24 h. 55,000 compounds, 0.97% hits. AID 904;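 note: potency is the fitted concentration of half-maximal effect; 0% = DMSO only and -100% = full killing by 100 µM tamoxifen; nearly all actives have a fitted effect of over 50% in size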
#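 Concentration-response (up to 46 uM) was run for 24 h at the nonpermissive 39C on H1299-p53A138V or H1299-neo cells. ATP content was measured with ATPlite luminescence. AC50 values were Hill-modeled after normalizing between DMSO and 100 uM tamoxifen killing.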
# PMP22 txn prim = modulators of PMP22 gene transcription in S16 Schwann cells; S16 Pmp22-F2sN Schwann cells, FLuc/NLuc coincidence luminescence, 24 h; Potency, µM (doses to about 57.5 µM), inactives show top-dose activity change, negative = inhibition, actives largely listed as inhibitors; 43,000 compounds, 2% hits; AID 1508649; active = clear falling dose curves in both reporters; inconclusive = both reporters move, but less clearly or upward; inactive = either reporter flat; the % is the NLuc reporter signal; note: potency is the fitted concentration of half-maximal effect; % is set by controls: 0 for no effect and ±100 for the full control effect
#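 Transcriptional readout in edited S16(c9) cells: two luciferases reported from the Pmp22 locus, measured in turn after 24 h compound incubation.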
# S16 viability = toxic to S16 Pmp22-F2sN Schwann cells | 43,000 compounds, 0.48% hits | Potency, µM (doses to about 57.5 µM), without a hit: top-dose activity change, negative = cytotoxicity, usual class: cytotoxic | S16 Pmp22-F2sN Schwann cells viability, CellTiter-Glo, 24 h | AID 1508642; note: potency is the fitted concentration of half-maximal effect; % is set by controls: 0 for no effect and ±100 for the full control effect; nearly all actives have a fitted effect of over 65% in size
#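 Seed 500-1,000 S16 Pmp22-F2sN cells per well in phenol-red-free DMEM with 10% heat-inactivated FBS; pin-add 23 nL compound; incubate 24 h at 37C; add CellTiter-Glo, wait 15 min protected from light; read luminescence.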
# p53null 32C tox = selectivity test: cytotoxicity in p53 null cells, permissive temperature | 55,000 compounds, 0.62% hits | Potency, µM (series often up to 46.1 µM), inactives show at the top dose activity change, negative = cytotoxicity, usual class: cytotoxic | H1299-neo p53 null cells, ATP luminescence, 24 h, 32C;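 note: potency is the fitted concentration of half-maximal effect; 0% = DMSO only and -100% = full killing by 100 µM tamoxifen; nearly all actives have a fitted effect of over 55% in size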
#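 Overnight 37C seeding (600 cells/well) of H1299-neo preceded a 24 hr, 32C exposure to compounds up to 46 uM. ATP levels, read by luminescence after 20 min at RT, indicated surviving cells.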
# mTORC1 inh = inhibitors of mTORC1 signaling in Tsc2-/- p53-/- MEF cells. Tsc2-/- p53-/- MEF, phospho-rpS6 immunofluorescence/PI, 24 h. Potency, µM (titrated, usually from 38.3 µM), without a hit: at the highest dose activity change, negative = inhibition, most hits filed as inhibitors. 44,000 compounds, 0.78% hits. AID 493208;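 note: potency is the fitted concentration of half-maximal effect; plate controls were DMSO for no effect and rapamycin for full effect; nearly all actives have a fitted effect of over 50% in size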
#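 Readout is phospho-S6 Alexa 488 signal normalized to PI per well, reported as % active cells with thresholds set from rapamycin (7.5 nM) and DMSO controls. Cells: Tsc2-/-, p53-/- MEFs, 24 hrs compound at 37 C; PI cell number serves as viability.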
# OvCa metastasis = inhibitors of ovarian cancer cell adhesion and invasion in omental model. SKOV3ip1-GFP adhesion/invasion on 3D omental model, fluorescence. 46,000 compounds, 0.1% hits. Potency, µM (series often up to 45.8 µM), without a hit: at the highest dose activity change, negative = inhibition, hits mostly inhibitors;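 note: potency is the fitted concentration of half-maximal effect; plate controls were DMSO wells for no effect and tomatine positive control wells for full effect; nearly all actives have a fitted effect of over 65% in size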
#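 qHTS, 4-pt dose (0.36-46 umol/L); SKOV3ip1-GFP, 1,200 cells/well, no FBS; primary omental fibroblast/mesothelial co-culture 48 h pre-grown; 2 h RT + 16 h 37 C; PBS wash, 4% PFA; GFP count 488/509 nm.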
# NLuc saturating = counter-screen for PMP22 expression modulators: NanoLuc inhibition, saturating substrate; 690 compounds, 4% hits; Secreted NLuc enzyme (filtered S16 cell medium), Nano-Glo luminescence; shares compounds with PMP22 txn prim; Potency, µM (top dose mostly 57.5 µM), without a hit: at the highest dose activity change, negative = inhibition, usual class: inhibitors; AID 1508638; note: potency is the fitted concentration of half-maximal effect; % is set by controls: 0 for no effect and ±100 for the full control effect
# NLuc Km counter = inhibits NanoLuc under Km conditions, PMP22 counter-screen. shares compounds with PMP22 txn prim. secreted NLuc enzyme, coelenterazine luminescence, Km conditions. Potency, µM (doses to about 57.5 µM), inactives show at the highest dose activity change, negative = inhibition, actives largely listed as inhibitors. 690 compounds, 5% hits. AID 1508639; note: potency is the fitted concentration of half-maximal effect; % is set by controls: 0 for no effect and ±100 for the full control effect
# FLuc counter = counter-screen for PMP22 expression modulators: firefly luciferase inhibition | shares compounds with PMP22 txn prim | AID 1508640 | purified P. pyralis FLuc, luminescence, 10 min | 690 tested, under 10 active | Potency, µM (titrated, usually from 57.5 µM), inactives show at the highest dose activity, negative = inhibition, most hits filed as inhibitors; note: % of control where 0% means no effect
# Target sequence (P08659 whole entry, looked up): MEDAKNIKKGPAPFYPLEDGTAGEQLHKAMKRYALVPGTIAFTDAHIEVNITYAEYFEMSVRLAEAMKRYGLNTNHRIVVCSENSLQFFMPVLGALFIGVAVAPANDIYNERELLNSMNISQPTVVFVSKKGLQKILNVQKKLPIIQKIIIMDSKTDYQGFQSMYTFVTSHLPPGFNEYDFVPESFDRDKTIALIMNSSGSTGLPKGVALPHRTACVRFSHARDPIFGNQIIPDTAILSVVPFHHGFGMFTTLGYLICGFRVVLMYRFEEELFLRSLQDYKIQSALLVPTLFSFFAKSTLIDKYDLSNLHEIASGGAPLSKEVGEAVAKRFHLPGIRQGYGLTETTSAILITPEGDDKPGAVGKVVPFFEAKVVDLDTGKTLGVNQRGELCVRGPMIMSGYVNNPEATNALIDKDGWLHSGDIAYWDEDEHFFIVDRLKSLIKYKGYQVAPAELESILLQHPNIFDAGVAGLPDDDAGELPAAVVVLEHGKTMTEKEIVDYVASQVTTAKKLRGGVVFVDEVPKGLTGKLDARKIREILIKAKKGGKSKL
# S16 F2sN tox cnf = confirmation of cytotoxicity in S16 Pmp22-F2sN Schwann cells (luciferase reporters placed in the Pmp22 gene). shares compounds with PMP22 txn prim. S16 Schwann cells viability, CellTiter-Glo ATP luminescence, 24 h. Potency, µM (series often up to 57.5 µM), without a hit: at the top dose activity change, negative = viability loss, most hits filed as cytotoxic. 690 compounds, 7% hits; note: potency is the fitted concentration of half-maximal effect; % is set by controls: 0 for no effect and ±100 for the full control effect
# PMP22 txn cnf = PMP22 transcription modulation, confirmatory; 690 compounds, 22% hits; shares compounds with PMP22 txn prim; S16 Schwann cells Pmp22-F2sN, dual luciferase, 24 h; Potency, µM (titrated, usually from 57.5 µM), for inactives: at the top dose activity change, negative = inhibition, actives largely listed as inhibitors; active = clear falling dose curves in both reporters; inconclusive = both reporters move, but less clearly or upward; inactive = either reporter flat; the % is the FLuc reporter signal; note: potency is the fitted concentration of half-maximal effect
# PMP22 prot conf = confirmation of modulators of rat PMP22 protein expression | shares compounds with PMP22 txn prim | S16 Schwann cells Pmp22-HiBiT, luminescence, 48 h | Potency, µM (series often up to 27.9 µM), for the others: at the top dose activity change, negative = inhibition, usual class: inhibitors | 95 tested, under 10 active
# Target sequence (P25094 whole entry, looked up): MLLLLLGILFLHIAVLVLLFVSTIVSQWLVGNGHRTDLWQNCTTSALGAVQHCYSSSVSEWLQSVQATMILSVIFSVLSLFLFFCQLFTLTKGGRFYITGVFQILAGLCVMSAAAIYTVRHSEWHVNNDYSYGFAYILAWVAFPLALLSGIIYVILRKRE
# * hit, by the source's call; i = inactive; ? = inconclusive; / = no result given. Only some compounds are listed: those with a hit (about 3.1% of all), similar ones and a draw of the others. Unless noted, calls come from the whole dose curve; as a rule, active = well fitted curve in the direction sought with a large enough effect; inconclusive = small, poorly fitted or top-dose-only effect, or another doubt; inactive = no such curve, though single readings can be large; an effect the other way counts as inactive or inconclusive.
SMILES,p53null 39C kill,PMP22 txn prim,S16 viability,p53null 32C tox,mTORC1 inh,OvCa metastasis,NLuc saturating,NLuc Km counter,FLuc counter,S16 F2sN tox cnf,PMP22 txn cnf,others
CCN(CC)CCOC(=O)c1ccc(NC(=O)Cn2ncc3c([nH]c4ccc(C)cc43)c2=O)cc1,-27%,10µM*,?,3%,6%,9%,-5%,-2%,4%,15µM*,13µM*,
CCc1ccc(Nc2nc3c(S(=O)(=O)c4ccc(C)cc4)nnn3c3ccsc23)cc1,-20%,5.8µM*,3%,7%,-11%,-9%,-10%,?,3%,?,-39%,
COc1ccc(OCC(=O)Nc2ccc(-c3nc4cc(C)c(C)cc4o3)cc2)cc1,7%,-3%,7%,-9%,-1%,-9%,/,/,/,/,/,
COc1ccc(Cn2c(SCC(=O)N(C)Cc3ccccc3)nc3ccccc32)cc1,11%,20µM*,-26%,18%,0%,-3%,?,?,?,-11%,-9%,
CCc1ccccc1NC(=O)Cn1nc(CC)n2c(cc3sccc32)c1=O,1%,-42%,5%,-4%,-5%,12%,-7%,-7%,10%,9%,?,
CCC(=O)N1CCc2cc(S(=O)(=O)CCC(=O)Nc3ccc(Cl)c(C(F)(F)F)c3)ccc21,-6%,11µM*,-16%,14%,-12%,i,-6%,5%,7%,-1%,18µM*,PMP22 prot conf=?
COc1ccccc1CNC(=O)C1CCCN(c2nnc(-n3c(C)ccc3C)s2)C1 (stereo unspecified),-1%,?,1%,0%,-1%,103%,-12%,-8%,1%,14%,-28%,
CC1=Nc2cc(C(=O)NCc3ccccc3Cl)ccc2Sc2c(C)ccc(C)c21,44%,10µM*,0%,27%,-17%,-2%,-16%,0%,-13%,7%,?,
Fc1ccc(Nc2c3c(nc4ccccc24)CCC3)cc1,?,14µM*,-4%,-4%,-14%,-7%,?,7%,10%,-20%,18µM*,
CCOC(=O)N1CCN(Cc2nc3cc(NC(=O)c4ccc([N+](=O)[O-])cc4)ccc3n2C(C)C)CC1,4%,14µM*,-25%,-15%,?,-6%,?,19µM*,-7%,?,?,
Cc1ccc(NC(=O)CSc2nc3n[nH]c(C)c3c(=N)n2-c2ccccc2C)cc1C,13%,17µM*,-2%,-7%,-4%,-7%,?,?,8%,-10%,-39%,
Cc1ccc(NC(=O)/C(C#N)=C/c2cc(C)n(-c3ccc(Br)cc3)c2C)cc1C,-2%,12µM*,-10%,-1%,3%,?,0%,-2%,-2%,8%,?,
COc1cccc(-n2c(=O)[nH]cc(C(=O)Nc3ccc4c(c3)OCCO4)c2=O)c1,21%,/,/,18%,/,/,/,/,/,/,/,
Cc1ccccc1Cn1c(=O)n(CC2CCC(C(=O)N3CCOCC3)CC2)c(=O)c2sccc21 (stereo unspecified),3%,12µM*,-8%,6%,0%,4%,-8%,6%,2%,-2%,-24%,
COc1cc(Cl)c(C)cc1NC(=O)c1cc2c(s1)-c1c(C)cccc1OC2,-18%,?,-5%,-10%,-9%,-18%,/,/,/,/,/,
COC(=O)CN(c1ccccc1)S(=O)(=O)c1ccc(F)cc1,6%,/,/,1%,/,/,/,/,/,/,/,
COC(=O)CN1C(=O)C(O)(CC(=O)c2ccc(F)cc2)c2ccccc21 (stereo unspecified),30%,-28%,?,1%,?,5%,/,/,/,/,/,
CC(=O)c1ccc(N2CCN(C(=O)C3CCN(S(=O)(=O)c4c(C)noc4/C=C/c4ccc(C)cc4)CC3)CC2)cc1,8%,?,-8%,-2%,0%,i,-4%,12%,-7%,-9%,-13%,
COc1ccc(-c2cc3nc(C)c(CCC(=O)N4CCN(c5cc(C)ccc5C)CC4)c(C)n3n2)c(OC)c1,-15%,14µM*,21%,0%,-5%,10%,?,0%,-5%,-7%,-39%,
O=C(CSc1nc2ccsc2c(=O)n1-c1ccc(Cl)cc1)NCc1ccc(Cl)cc1,15%,?,6%,1%,-3%,i,/,/,/,/,/,
COc1ccc2cc(-c3nc(-c4ccc(S(C)=O)cc4)[nH]c3-c3ccncc3)ccc2c1 (stereo unspecified),/,/,/,/,/,1%,/,/,/,/,/,
Cc1cc(Nc2ccc(F)cc2)nc(-n2nc(C)cc2C)n1,-7%,?,?,-12%,0%,0%,?,-12%,-8%,?,16µM*,
Cc1ccc(C(=O)Nc2ccc(S(=O)(=O)N3CCC(c4nc5ccccc5s4)CC3)cc2)cc1,-9%,12µM*,8%,-6%,2%,-13%,0%,5%,6%,-47%,15µM*,PMP22 prot conf=?
O=C(Cc1ccccc1)Nc1sc2c(c1C(=O)Nc1ccccc1)CCCCC2,-18%,?,-12%,-7%,?,1%,/,/,/,/,/,
